# Reference: PubChem BioAssay (Tox21)
# Records with an inconclusive call do not appear. Where a call stands in place of a potency, no number is given. A number with no mark means an inactive call. Active and inactive are the calls of the source. Unless noted, the call rests on the fitted dose curve; in most records, active means well fitted curve in the direction sought with a large enough effect in the repeat runs; inconclusive means weak or mixed curves; inactive means no such curve, though single readings can be large; an effect the other way counts as inactive or inconclusive.
# Legend:
# [1] = qHTS assay to identify small molecule agonists of the estrogen related receptor (ERR) signaling pathway (AID 1224820)
# Outline: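 An ERR cell line provided by NTP was seeded at 2,000 cells per well and allowed to settle for 6 h before compounds in DMSO were added. After 18 h at 37 C, luciferase activity was measured by One-Glo luminescence.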
# [2] = system: estrogen-related receptor alpha (ERRalpha) with PGC-1alpha coactivator, human; experiment: qHTS assay to identify small molecule antagonists of the estrogen related receptor signaling pathway with the pleiotropic PPARgamma coactivator (PGC) (AID 1224821; calls by dose curve;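 further: series mostly up to about 46 µM; lower luminescence signal means antagonism of PGC/ERR signalling; nearly all actives have a fitted effect of over 50% in size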)
# Outline: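 A PGC/ERR cell line supplied by NTP is seeded, allowed 6 h at 37 C, and treated with test compounds in DMSO for 18 h. Signal is then measured as luciferase luminescence using One-Glo.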
# [3] = qHTS assay to identify small molecule antagonists of the estrogen related receptor signaling pathway with the pleiotropic PPARgamma coactivator (PGC) cell viability counter screen (AID 1224822;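 further: series mostly up to about 46 µM; viability read after 17.5 h compound exposure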)
# Outline: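 Viable cell signal (CellTiter-Fluor, 30 min, 37 C/5% CO2) was measured in PGC/ERR cells after a 17.5 h compound incubation.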
# [4] = qHTS assay to identify small molecule agonists of the estrogen related receptor signaling pathway with the pleiotropic PPARgamma coactivator (PGC) (AID 1224823)
# Outline: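 Compounds dissolved in DMSO are added by pin tool to PGC/ERR cells that have settled for 6 h, and incubation continues 18 h at 37 C. Reporter output is measured as One-Glo luminescence.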
# [5] = qHTS assay to identify small molecule antagonists of the estrogen related receptor (ERR) signaling pathway (AID 1224819;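 further: luminescence from an ERR-driven luciferase reporter measured with One-Glo reagent; series mostly up to about 46 µM; nearly all actives have a fitted effect of over 50% in size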)
# Outline: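 ERR reporter cells were plated at 2,000 cells/well and left 6 h at 37 C/5% CO2 before pin-tool transfer of compounds in DMSO. After 18 h at 37 C, One-Glo was added and luminescence was read 30 min later at room temperature.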
compound,measurement,setting,value
CC1(C(=O)O)C2CCC(O2)C1(C)C(=O)O (configuration not stated),Potency,[1],inactive
same,Potency,[2],inactive
C[N+]1(C)C2CCC1CC(OC(=O)C(CO)c1ccccc1)C2 (configuration not stated),Potency,[3],inactive
COC[C@H]1OC(=O)c2coc3c2[C@@]1(C)C1=C(C3=O)C2CCC(=O)[C@@]2(C)C[C@H]1OC(C)=O (some centres not stated),Potency,[1],inactive
same,Potency,[2],inactive
same,Potency,[4],inactive
Ic1ccccc1CNC1C2CCN(CC2)C1C(c1ccccc1)c1ccccc1 (configuration not stated),Potency,[1],inactive
same,Potency,[4],inactive
NC(=NCCC[C@H](N)C(=O)O)N[N+](=O)[O-],Potency,[5],inactive
same,Potency,[2],inactive
same,Potency,[3],inactive
same,Potency,[4],inactive
